# Legend:
# Assay in all cases: DAPPL (digital affinity profiling via proximity ligation, sequencing); 10 mM Tris-HCl pH 7.5, 50 mM NaCl, 1 mM DTT, 4% glycerol, room temperature, 30 min; GST-TFs on glutathione beads, 16-mer random dsDNA library, 0.1% formaldehyde crosslink after washing; high values mean tight binding
# [1] = molecular target: T1, FEV (Homo sapiens, UniProt Q99581 1-238); settings: protein: recombinant; tags: N-terminal GST; dsDNA, one strand shown
# T1 sequence: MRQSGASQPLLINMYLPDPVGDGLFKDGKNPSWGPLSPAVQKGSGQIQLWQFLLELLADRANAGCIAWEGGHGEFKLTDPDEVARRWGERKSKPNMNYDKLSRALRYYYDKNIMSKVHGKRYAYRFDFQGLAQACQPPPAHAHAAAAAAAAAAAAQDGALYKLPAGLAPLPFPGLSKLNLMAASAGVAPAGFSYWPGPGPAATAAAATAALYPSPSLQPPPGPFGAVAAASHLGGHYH
# In short: (§1)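 Human transcription factors fused to GST were expressed in yeast, captured on glutathione beads, given DNA barcodes and pooled with a GST-only negative control. Pools were incubated with 200 nmole of a 16-mer random double-stranded DNA library in Tris/NaCl/DTT/glycerol buffer at room temperature for 30 min. They were then washed, crosslinked with 0.1% formaldehyde, proximity-ligated (BsaI/T4 ligase, 1 h, 37 °C), PCR-amplified and sequenced on an Illumina NextSeq500. Binding signal is each 6-mer's read frequency for a factor divided by its frequency for the GST control.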
# [2] = molecular target: ETV5 (Homo sapiens, UniProt P41161 1-510); settings: protein: recombinant; tags: N-terminal GST; dsDNA, one strand shown
# Sequence of ETV5 (P41161 whole entry): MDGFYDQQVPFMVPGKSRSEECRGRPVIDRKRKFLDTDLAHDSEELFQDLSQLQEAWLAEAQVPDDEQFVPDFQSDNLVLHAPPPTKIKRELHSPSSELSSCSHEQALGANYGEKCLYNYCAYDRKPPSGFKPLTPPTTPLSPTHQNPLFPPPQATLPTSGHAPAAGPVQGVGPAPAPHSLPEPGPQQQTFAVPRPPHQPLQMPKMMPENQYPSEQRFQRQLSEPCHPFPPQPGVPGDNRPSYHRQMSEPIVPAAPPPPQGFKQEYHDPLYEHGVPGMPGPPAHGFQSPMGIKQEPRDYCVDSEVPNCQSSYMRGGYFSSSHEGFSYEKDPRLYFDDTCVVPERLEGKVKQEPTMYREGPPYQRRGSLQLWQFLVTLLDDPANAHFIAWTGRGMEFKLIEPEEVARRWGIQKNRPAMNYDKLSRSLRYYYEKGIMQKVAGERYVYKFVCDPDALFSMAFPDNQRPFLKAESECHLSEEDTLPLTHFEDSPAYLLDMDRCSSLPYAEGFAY
# In short: as §1
# [3] = molecular target: HSF1 (Homo sapiens, UniProt Q00613 1-529); settings: protein: recombinant; tags: N-terminal GST; chain copies: 3; dsDNA, one strand shown
# Sequence of HSF1 (Q00613 whole entry): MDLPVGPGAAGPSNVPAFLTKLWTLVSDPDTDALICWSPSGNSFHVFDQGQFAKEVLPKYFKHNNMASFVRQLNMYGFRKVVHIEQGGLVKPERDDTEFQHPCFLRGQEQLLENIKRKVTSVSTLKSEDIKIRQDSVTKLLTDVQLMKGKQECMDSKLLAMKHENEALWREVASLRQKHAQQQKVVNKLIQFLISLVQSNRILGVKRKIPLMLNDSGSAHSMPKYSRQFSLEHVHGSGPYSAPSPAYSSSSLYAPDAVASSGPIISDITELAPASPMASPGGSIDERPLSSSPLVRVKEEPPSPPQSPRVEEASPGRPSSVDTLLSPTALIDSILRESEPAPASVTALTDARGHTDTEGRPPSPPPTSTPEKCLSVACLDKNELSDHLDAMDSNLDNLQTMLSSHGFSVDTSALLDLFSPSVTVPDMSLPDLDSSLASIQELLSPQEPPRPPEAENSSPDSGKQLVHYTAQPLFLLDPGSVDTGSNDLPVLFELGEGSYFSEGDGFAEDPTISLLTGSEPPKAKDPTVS
# In short: as §1
# [4] = molecular target: T2, SPIC (Homo sapiens, UniProt Q8N5J4 1-248); settings: protein: recombinant; tags: N-terminal GST; dsDNA, one strand shown
# T2 sequence: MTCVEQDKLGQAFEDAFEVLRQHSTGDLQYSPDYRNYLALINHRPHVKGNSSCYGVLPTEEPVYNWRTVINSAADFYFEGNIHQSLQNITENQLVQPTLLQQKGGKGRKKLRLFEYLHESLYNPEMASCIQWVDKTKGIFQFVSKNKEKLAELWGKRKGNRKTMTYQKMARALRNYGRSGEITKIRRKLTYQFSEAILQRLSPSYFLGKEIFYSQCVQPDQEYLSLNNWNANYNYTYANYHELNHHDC
# In short: as §1
# [5] = molecular target: ELF4 (Homo sapiens, UniProt Q99607 1-663); settings: protein: recombinant; tags: N-terminal GST; dsDNA, one strand shown
# Sequence of ELF4 (Q99607 whole entry): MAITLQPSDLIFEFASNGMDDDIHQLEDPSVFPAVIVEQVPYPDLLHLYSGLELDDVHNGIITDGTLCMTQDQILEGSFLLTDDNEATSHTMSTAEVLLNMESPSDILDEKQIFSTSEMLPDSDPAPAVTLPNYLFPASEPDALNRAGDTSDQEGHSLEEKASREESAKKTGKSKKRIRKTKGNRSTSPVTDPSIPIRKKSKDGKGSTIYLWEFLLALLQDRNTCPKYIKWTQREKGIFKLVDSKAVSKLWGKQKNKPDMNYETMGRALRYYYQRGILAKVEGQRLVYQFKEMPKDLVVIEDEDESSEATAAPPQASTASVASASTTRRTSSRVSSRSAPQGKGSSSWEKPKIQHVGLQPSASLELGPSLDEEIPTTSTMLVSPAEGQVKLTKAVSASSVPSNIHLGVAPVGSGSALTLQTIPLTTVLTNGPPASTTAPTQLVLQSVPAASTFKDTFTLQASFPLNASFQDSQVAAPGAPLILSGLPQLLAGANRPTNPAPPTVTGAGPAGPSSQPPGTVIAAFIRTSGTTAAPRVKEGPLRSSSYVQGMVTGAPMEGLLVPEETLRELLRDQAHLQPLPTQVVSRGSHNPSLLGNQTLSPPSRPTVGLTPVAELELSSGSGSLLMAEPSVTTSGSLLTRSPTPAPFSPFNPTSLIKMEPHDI
# In short: as §1
# [6] = molecular target: T3, ELK4 (Homo sapiens, UniProt P28324-2 1-405); settings: protein: recombinant; tags: N-terminal GST; dsDNA, one strand shown
# T3 sequence: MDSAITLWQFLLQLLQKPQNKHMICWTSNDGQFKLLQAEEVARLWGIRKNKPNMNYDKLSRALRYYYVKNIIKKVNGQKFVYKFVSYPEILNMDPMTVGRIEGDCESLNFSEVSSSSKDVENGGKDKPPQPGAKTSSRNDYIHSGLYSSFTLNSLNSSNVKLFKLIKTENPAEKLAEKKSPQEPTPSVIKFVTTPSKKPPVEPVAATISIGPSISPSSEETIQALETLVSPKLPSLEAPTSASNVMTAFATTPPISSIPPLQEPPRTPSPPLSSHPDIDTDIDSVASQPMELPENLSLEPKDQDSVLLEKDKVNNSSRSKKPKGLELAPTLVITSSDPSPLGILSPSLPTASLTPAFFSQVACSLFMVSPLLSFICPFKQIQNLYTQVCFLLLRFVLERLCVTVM
# In short: as §1
# [7] = molecular target: T4, ETV2 (Homo sapiens, UniProt O00321 1-342); settings: protein: recombinant; tags: N-terminal GST; dsDNA, one strand shown
# T4 sequence: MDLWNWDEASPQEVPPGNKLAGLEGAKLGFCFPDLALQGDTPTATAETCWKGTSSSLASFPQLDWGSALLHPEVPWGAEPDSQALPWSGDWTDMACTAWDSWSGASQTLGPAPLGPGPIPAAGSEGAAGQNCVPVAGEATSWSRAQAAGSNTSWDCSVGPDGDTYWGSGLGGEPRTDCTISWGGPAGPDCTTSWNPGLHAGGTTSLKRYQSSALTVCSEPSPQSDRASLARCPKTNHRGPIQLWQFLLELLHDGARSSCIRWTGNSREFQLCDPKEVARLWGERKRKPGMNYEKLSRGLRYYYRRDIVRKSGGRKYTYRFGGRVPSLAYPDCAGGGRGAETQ
# In short: as §1
# [8] = molecular target: T5, ELF3 (Homo sapiens, UniProt P78545 1-371); settings: protein: recombinant; tags: N-terminal GST; dsDNA, one strand shown
# T5 sequence: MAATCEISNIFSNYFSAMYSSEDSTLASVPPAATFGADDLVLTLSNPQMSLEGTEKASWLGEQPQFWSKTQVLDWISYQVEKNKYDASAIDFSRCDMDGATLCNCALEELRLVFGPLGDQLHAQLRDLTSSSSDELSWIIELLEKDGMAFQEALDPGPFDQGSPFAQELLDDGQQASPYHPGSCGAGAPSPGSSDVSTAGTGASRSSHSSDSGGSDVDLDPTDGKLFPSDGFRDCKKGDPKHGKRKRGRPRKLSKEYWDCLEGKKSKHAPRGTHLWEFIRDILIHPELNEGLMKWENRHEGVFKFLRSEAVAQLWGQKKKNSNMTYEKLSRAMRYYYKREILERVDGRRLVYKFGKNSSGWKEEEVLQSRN
# In short: as §1
# [9] = molecular target: CRX (Homo sapiens, UniProt O43186 1-299); settings: protein: recombinant; tags: N-terminal GST; dsDNA, one strand shown
# Sequence of CRX (O43186 whole entry): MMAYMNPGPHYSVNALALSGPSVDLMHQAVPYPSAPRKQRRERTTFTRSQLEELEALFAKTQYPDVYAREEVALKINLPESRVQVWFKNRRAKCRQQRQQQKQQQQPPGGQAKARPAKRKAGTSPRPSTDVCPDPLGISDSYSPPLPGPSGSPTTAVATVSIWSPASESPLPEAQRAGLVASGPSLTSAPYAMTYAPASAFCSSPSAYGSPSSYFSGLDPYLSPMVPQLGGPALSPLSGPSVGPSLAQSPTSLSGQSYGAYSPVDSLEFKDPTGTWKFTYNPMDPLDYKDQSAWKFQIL
# In short: as §1
sequence,measurement,setting,value
CGTATA,binding signal,[1],"1.04 fold enrichment (6-mer frequency, TF over GST control)"
same,binding signal,[2],"1.15 fold enrichment (6-mer frequency, TF over GST control)"
same,binding signal,[3],"1.03 fold enrichment (6-mer frequency, TF over GST control)"
same,binding signal,[4],"1.19 fold enrichment (6-mer frequency, TF over GST control)"
same,binding signal,[5],"1.13 fold enrichment (6-mer frequency, TF over GST control)"
same,binding signal,[6],"1.07 fold enrichment (6-mer frequency, TF over GST control)"
same,binding signal,[7],"1.12 fold enrichment (6-mer frequency, TF over GST control)"
same,binding signal,[8],"1.24 fold enrichment (6-mer frequency, TF over GST control)"
same,binding signal,[9],"1.07 fold enrichment (6-mer frequency, TF over GST control)"
